Assay results: PubChem BioAssay (Tox21)
Inconclusive results are not listed. Calls of active or inactive are those of the source. Unless noted, calls follow the shape of the dose curve; as a rule, active = well fitted curve in the direction sought with a large enough effect in the repeat runs; inconclusive = weak or mixed curves; inactive = no such curve, though single readings can be large; an effect the other way counts as inactive or inconclusive.

Columns and labels:
[1] = qHTS assay to identify small molecule agonists of the peroxisome proliferator-activated receptor delta (PPARd) signaling pathway - cell viability counter screen (AID 743211); also: % is scaled to controls: 0 for no effect and ±100 for the full control effect; nearly all actives have a fitted effect of over 55% in size
Method in brief: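 Tox21 library compounds, delivered in DMSO, were incubated 17 h with PPARd-bla HEK293H cells; cytotoxicity was taken from CellTiter-Glo luminescence read 30 min after reagent addition.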

[2] = target: Peroxisome proliferator-activated receptor delta (Homo sapiens) (UniProt Q03181); assay: qHTS assay to identify small molecule agonists of the peroxisome proliferator-activated receptor delta (PPARd) signaling pathway (AID 743212; calls by dose curve; also: % is scaled to controls: 0 for no effect and ±100 for the full control effect)
Method in brief: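 HEK293H PPARd-bla cells; 5 h preincubation 37 C/5% CO2; compound (DMSO) 37 C; LiveBLAzer B/G FRET substrate 2 h RT; fluorescence intensity.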

[3] = qHTS assay to identify small molecule antagonists of the peroxisome proliferator-activated receptor delta (PPARd) signaling pathway - cell viability counter screen (AID 743213); also: % is scaled to controls: 0 for no effect and ±100 for the full control effect; nearly all actives have a fitted effect of over 50% in size
Method in brief: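 PPARd-bla HEK293H cells (3000/well) got compound plus 300 nM L165041 agonist for 17 h at 37 C. Viability in the same wells came from CellTiter-Glo luminescence after 30 min at room temperature.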

[4] = target: Peroxisome proliferator-activated receptor delta (Homo sapiens) (UniProt Q03181); assay: qHTS assay to identify small molecule antagonists of the peroxisome proliferator-activated receptor delta (PPARd) signaling pathway (AID 743215; active = well fitted inhibition curve with a large enough effect in the signal ratio in the repeat runs, not every such curve was filed as active; the % refers to the signal ratio;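 also: cells stimulated with agonist L165041 at 300 nM final during compound exposure; series mostly up to about 62 µM; % is scaled to controls: 0 for no effect and ±100 for the full control effect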)
Method in brief: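 PPARd-bla HEK293H cells (UAS-bla reporter) preincubated 5 h, then given compound plus 300 nM final L165041 agonist for 17 h at 37 C. Beta-lactamase activity read by LiveBLAzer B/G FRET substrate fluorescence after 2 h at room temperature.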

[5] = qHTS assay to identify small molecule agonists of the farnesoid-X-receptor (FXR) signaling pathway - cell viability counter screen (AID 743218); also: % is scaled to controls: 0 for no effect and ±100 for the full control effect; nearly all actives have a fitted effect of over 45% in size
Method in brief: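 FXR-UAS-bla HEK 293T cells exposed to compounds for 16 h at 37C. Cytotoxicity read in the same wells by CellTiter-Glo luminescence after 30 min at room temperature, following the beta-lactamase FRET read.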

[6] = target: Vitamin D3 receptor (Homo sapiens) (UniProt P11473); assay: qHTS assay to identify small molecule antagonists of the vitamin D receptor (VDR) signaling pathway (AID 743223; active = well fitted inhibition curve with a large enough effect in the signal ratio in the repeat runs, not every such curve was filed as active; the % refers to the signal ratio; also: % is scaled to controls: 0 for no effect and ±100 for the full control effect)
Method in brief: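 Quantitative HTS in VDR-bla reporter cells stimulated with 1alpha,25-dihydroxyvitamin D3, 3 nM final. Compound exposure 16 h, 37C, 5% CO2. Read-out: beta-lactamase FRET substrate fluorescence, 2 h RT.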

[7] = qHTS assay to identify small molecule agonists of the vitamin D receptor (VDR) signaling pathway - cell viability counter screen (AID 743224); also: series mostly up to about 63 µM; % is scaled to controls: 0 for no effect and ±100 for the full control effect; nearly all actives have a fitted effect of over 50% in size
Method in brief: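 VDR-bla cells, 4 h after plating, exposed to compounds for 16 h at 37C; viability then read in the same wells as CellTiter-Glo luminescence after 30 min at room temperature, following the bla FRET read.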

[8] = qHTS assay to identify small molecule agonists of the NFkB signaling pathway - cell viability counter screen (AID 1159515; calls by dose curve; also: series mostly up to about 61 µM; % is scaled to controls: 0 for no effect and ±100 for the full control effect; nearly all actives have a fitted effect of over 55% in size)
Method in brief: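 NFkB-bla ME-180 cells, 2,000/well, plated overnight at 37 C; compound added for 5 hr at 37 C. Viability read in the same wells as the bla reporter, by CellTiter-Glo luminescence after 30 min at room temperature.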

[9] = qHTS assay to identify small molecule agonists of the endoplasmic reticulum stress response signaling pathway (AID 1159516; active = well fitted activation curve with a large enough effect in the signal ratio in the repeat runs, not every such curve was filed as active; the % refers to the signal ratio; also: % is scaled to controls: 0 for no effect and ±100 for the full control effect)
Method in brief: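 CellSensor ESRE-bla HeLa cells, 1,500 per well, plated overnight, then exposed to compounds for 5 hr at 37 C. Beta-lactamase reporter read with LiveBLAzer B/G FRET substrate after 2 hr at room temperature, 405 nm excitation, 460 and 530 nm emission.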

[10] = qHTS assay to identify small molecule agonists of the endoplasmic reticulum stress response signaling pathway - cell viability counter screen (AID 1159517; calls by dose curve;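 also: HeLa cells carrying an ER stress response element beta-lactamase reporter; series mostly up to about 61 µM; % is scaled to controls: 0 for no effect and ±100 for the full control effect; nearly all actives have a fitted effect of over 50% in size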)
Method in brief: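 HeLa cells carrying an ESRE-driven beta-lactamase reporter receive compound for 5 hr at 37 C. Cell viability is then gauged with CellTiter-Glo by luminescence, 30 min at room temperature.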

[11] = qHTS assay to identify small molecule antagonists of the retinoid-related orphan receptor gamma (ROR-gamma) signaling pathway - cell viability counter screen (AID 1159520); also: % is scaled to controls: 0 for no effect and ±100 for the full control effect; nearly all actives have a fitted effect of over 50% in size
Method in brief: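 Cytotoxicity was read from cellular ATP (CellTiter-Glo luminescence) after 16 hr at 37 C with 1 uM doxycycline induction. The inducer was added 2 hr after compound transfer to Tet-on ROR gamma CHO cells.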

[12] = qHTS assay to identify small molecule agonists of the AP-1 signaling pathway - cell viability counter screen (AID 1159525; calls by dose curve; also: nearly all actives have a fitted effect of over 55% in size)
Method in brief: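 Luminescent ATP readout (Cell Titer Glo, 30 min RT), normalised to DMSO and tetra n-octyl ammonium bromide controls. Cells were ME-180 AP-1-bla in 0.5% dialyzed FBS Opti-MEM, with a 5 h, 37 °C compound exposure.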

[13] = qHTS assay to identify small molecule agonists of the AP-1 signaling pathway (AID 1159526; calls by dose curve; also: % is scaled to controls: 0 for no effect and ±100 for the full control effect)
[14] = qHTS assay to identify small molecule antagonists of the farnesoid-X-receptor (FXR) signaling pathway - cell viability counter screen (AID 743221; active = well fitted cell-killing curve with a large enough effect in the repeat runs, not every such curve was filed as active)
Method in brief: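 Cytotoxicity is taken from ATP luminescence (CellTiter-Glo, 30 min, room temperature) in FXR-bla HEK 293T cells previously incubated 16 h at 37 C with compound and chenodeoxycholic acid at 50 uM final.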

[15] = qHTS assay to identify small molecule antagonists of the vitamin D receptor (VDR) signaling pathway - cell viability counter screen (AID 743225)
Method in brief: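 Same-well multiplex: following 16 h treatment of HEK 293T cells carrying a UAS-driven beta-lactamase reporter with compound and agonist (3 nM final), and a 2 h FRET substrate step, CellTiter-Glo was added and luminescence read after 30 min.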

[16] = target: Bile acid receptor (Homo sapiens) (UniProt Q96RI1); assay: qHTS assay to identify small molecule antagonists of the farnesoid-X-receptor (FXR) signaling pathway (AID 743217; active = well fitted inhibition curve with a large enough effect in the signal ratio in the repeat runs, not every such curve was filed as active; the % refers to the signal ratio; also: % is scaled to controls: 0 for no effect and ±100 for the full control effect)
Method in brief: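 FXR-UAS-bla HEK 293T cells (beta-lactamase reporter) given compound plus chenodeoxycholic acid (50 uM final), 16 h at 37C. LiveBLAzer B/G FRET substrate added for 2 h at room temperature; fluorescence read.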

[17] = target: Bile acid receptor (Homo sapiens) (UniProt Q96RI1); assay: qHTS assay to identify small molecule agonists of the farnesoid-X-receptor (FXR) signaling pathway (AID 743220; active = well fitted activation curve with a large enough effect in the signal ratio in the repeat runs, not every such curve was filed as active; the % refers to the signal ratio; also: % is scaled to controls: 0 for no effect and ±100 for the full control effect)
Method in brief: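 Beta-lactamase reporter under UAS control in GeneBLAzer FXR HEK 293T cells (5000/well) measured with LiveBLAzer FRET substrate after 2 h at room temperature. Compound exposure lasted 16 h at 37C.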

[18] = target: Nuclear receptor ROR-gamma (Homo sapiens) (UniProt P51449); assay: qHTS assay to identify small molecule antagonists of the retinoid-related orphan receptor gamma (ROR-gamma) signaling pathway (AID 1159521)
Method in brief: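 Inducible-expression reporter assay: doxycycline (1 uM final) switched on RORγ in CHO cells bearing a ROR response element-luciferase construct, with test compounds present from 2 h beforehand. Decreased luminescence after 16 h defined antagonist activity.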

[19] = target: Vitamin D3 receptor (Homo sapiens) (UniProt P11473); assay: qHTS assay to identify small molecule agonists of the vitamin D receptor (VDR) signaling pathway (AID 743222; calls by dose curve; also: % is scaled to controls: 0 for no effect and ±100 for the full control effect)
Method in brief: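 VDR-bla cells plated 4 h at 37 C, then exposed to compounds for 16 h at 37 C. Beta-lactamase reporter activity measured by fluorescence after 2 h room-temperature loading with LiveBLAzer B/G FRET substrate.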

Sequence of Peroxisome proliferator-activated receptor delta (Homo sapiens) (Q03181 whole entry, looked up): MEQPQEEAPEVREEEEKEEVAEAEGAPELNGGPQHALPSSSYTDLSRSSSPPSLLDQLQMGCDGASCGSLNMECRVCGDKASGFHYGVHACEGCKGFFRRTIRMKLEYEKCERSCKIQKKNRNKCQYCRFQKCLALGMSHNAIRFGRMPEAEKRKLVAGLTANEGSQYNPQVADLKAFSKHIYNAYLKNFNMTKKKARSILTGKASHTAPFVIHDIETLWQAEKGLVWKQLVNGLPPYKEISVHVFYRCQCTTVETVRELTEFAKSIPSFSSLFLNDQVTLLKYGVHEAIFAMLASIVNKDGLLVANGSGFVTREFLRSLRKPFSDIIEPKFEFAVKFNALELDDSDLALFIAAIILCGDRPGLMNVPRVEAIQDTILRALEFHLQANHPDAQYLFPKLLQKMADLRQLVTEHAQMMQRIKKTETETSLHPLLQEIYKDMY
Sequence of Vitamin D3 receptor (Homo sapiens) (P11473 whole entry, looked up): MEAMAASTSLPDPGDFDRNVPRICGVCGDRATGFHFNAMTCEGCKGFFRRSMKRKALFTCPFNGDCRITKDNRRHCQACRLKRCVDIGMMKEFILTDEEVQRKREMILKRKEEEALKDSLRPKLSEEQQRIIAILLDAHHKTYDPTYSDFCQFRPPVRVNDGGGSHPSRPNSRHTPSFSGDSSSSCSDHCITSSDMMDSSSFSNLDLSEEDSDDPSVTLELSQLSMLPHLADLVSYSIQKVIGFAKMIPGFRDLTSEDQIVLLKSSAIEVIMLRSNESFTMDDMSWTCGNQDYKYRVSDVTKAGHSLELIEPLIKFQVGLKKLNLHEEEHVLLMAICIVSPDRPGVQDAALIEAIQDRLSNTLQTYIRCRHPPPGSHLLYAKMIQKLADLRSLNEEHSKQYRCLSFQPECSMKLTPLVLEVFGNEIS
Sequence of Bile acid receptor (Homo sapiens) (Q96RI1 whole entry, looked up): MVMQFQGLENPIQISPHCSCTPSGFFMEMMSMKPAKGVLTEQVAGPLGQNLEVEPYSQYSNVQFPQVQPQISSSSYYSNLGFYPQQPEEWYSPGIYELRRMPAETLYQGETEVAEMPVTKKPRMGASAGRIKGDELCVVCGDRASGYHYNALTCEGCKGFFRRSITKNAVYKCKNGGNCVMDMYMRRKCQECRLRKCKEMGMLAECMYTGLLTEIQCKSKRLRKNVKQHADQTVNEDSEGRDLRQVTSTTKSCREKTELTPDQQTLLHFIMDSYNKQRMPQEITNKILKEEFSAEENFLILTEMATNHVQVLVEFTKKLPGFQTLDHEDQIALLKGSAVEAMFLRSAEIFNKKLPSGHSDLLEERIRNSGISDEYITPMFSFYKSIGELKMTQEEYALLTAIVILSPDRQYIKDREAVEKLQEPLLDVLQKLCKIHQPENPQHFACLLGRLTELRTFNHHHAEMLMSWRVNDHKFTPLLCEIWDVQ

CCOC(=O)/C=C/c1ccccc1
inactive: outcome [1] | outcome [2] | outcome [3] | outcome [4] | Potency [5] | outcome [6] | Potency [7] | outcome [8] | outcome [9] | Potency [10] | outcome [11] | outcome [12] | outcome [13]

Brc1ccc(-c2ccccc2)cc1
inactive: outcome [1] | outcome [3] | Potency [5] | outcome [14] | outcome [6] | Potency [7] | outcome [15] | outcome [8] | outcome [9] | Potency [10] | outcome [11] | outcome [12] | outcome [13]

COc1ccc(Br)c(C)c1
inactive: outcome [1] | outcome [2] | outcome [3] | outcome [4] | Potency [16] | Potency [5] | Potency [17] | outcome [14] | Potency [7] | outcome [15] | outcome [8] | Potency [10] | outcome [11] | outcome [18] | outcome [12] | outcome [13]

CC/C=C\CC1=C(C)CCC1=O
inactive: outcome [1] | outcome [3] | outcome [14] | outcome [19] | outcome [6] | Potency [7] | outcome [8] | outcome [9] | outcome [11] | outcome [18] | outcome [12] | outcome [13]

CC(N)C(=O)OC(C)(C)Cc1ccc(Cl)cc1 (stereo not drawn)
inactive: outcome [1] | outcome [2] | outcome [4] | outcome [14] | outcome [19] | outcome [6] | Potency [7] | outcome [15] | outcome [8] | outcome [9] | outcome [11] | outcome [18] | outcome [12] | outcome [13]

COC(=O)C1CC(=O)C(C(=O)OC)CC1=O (stereo not drawn)
inactive: activity change, negative = cytotoxicity [1] -4.27% [at 5.95 µM] | activation [2] 3.55% [at 5.95 µM] | viability change, negative = cytotoxic [3] -19.8% [at 6.26 µM] | ratio activity, negative = inhibition [4] -19.7% [at 6.26 µM] | viability change, negative = cytotoxic [5] 25% [at 5.95 µM] | activity change, negative = cytotoxicity [14] -3.4% [at 5.95 µM] | viability change, negative = cytotoxic [15] 3.99% [at 6.95 µM] | activity, negative = cytotoxic [8] 4.94% [at 6.95 µM] | activation [9] 4.12% [at 6.95 µM] | activity, negative = cytotoxicity [11] 6.36% [at 8.39 µM] | activity change, negative = inhibition [18] 0.663% [at 8.39 µM] | viability change, negative = cytotoxic [12] 2.24% [at 6.97 µM] | activation [13] 1.04% [at 6.97 µM]

Cc1cc(C(C)(C)C)c(O)c(C)c1CC1=NCCN1
inactive: outcome [2] | outcome [3] | Potency [5] | outcome [14] | Potency [7] | outcome [15] | outcome [8] | outcome [9] | Potency [10] | outcome [11] | outcome [18] | outcome [12] | outcome [13]

CC(C)(C)c1n[nH]c(=S)n(N)c1=O
inactive: outcome [1] | outcome [3] | Potency [7] | outcome [15] | outcome [8] | outcome [9] | Potency [10] | outcome [11] | outcome [18] | outcome [12] | outcome [13]

CCCCCCOc1ccccc1C(N)=O
inactive: outcome [1] | outcome [2] | outcome [4] | Potency [5] | outcome [14] | outcome [19] | Potency [7] | outcome [15] | outcome [8] | outcome [9] | Potency [10] | outcome [11] | outcome [18] | outcome [12] | outcome [13]

O=C(Nc1ccc(Cl)c(Cl)c1)C1CC1
inactive: outcome [1] | outcome [2] | outcome [3] | outcome [4] | outcome [14] | Potency [7] | outcome [15] | outcome [8] | outcome [9] | outcome [11] | outcome [18] | outcome [12] | outcome [13]

COc1ccc(OC)c(Cl)c1
inactive: outcome [1] | outcome [2] | outcome [3] | outcome [4] | Potency [5] | outcome [14] | Potency [7] | outcome [15] | outcome [8] | outcome [9] | Potency [10] | outcome [11] | outcome [18] | outcome [12] | outcome [13]

CCCCN
inactive: outcome [1] | outcome [2] | outcome [3] | outcome [14] | outcome [19] | Potency [7] | outcome [15] | outcome [8] | outcome [9] | outcome [11] | outcome [12] | outcome [13]

O=C1O[C@@H]2[C@@H](O)[C@H](O)O[C@@H]2[C@H]1O
inactive: outcome [1] | outcome [3] | Potency [16] | Potency [17] | outcome [14] | outcome [19] | outcome [6] | outcome [15] | outcome [8] | outcome [9] | Potency [10] | outcome [11] | outcome [18] | outcome [12] | outcome [13]

C[C@@H](O)[C@H]1C(=O)N2C(C(=O)O)=C(SCCN=CN)C[C@H]12
inactive: outcome [1] | outcome [2] | outcome [3] | outcome [4] | Potency [16] | Potency [5] | Potency [17] | outcome [14] | outcome [8] | Potency [10] | outcome [11] | outcome [18] | outcome [12] | outcome [13]

CC(=O)Nc1ccc(S(=O)(=O)Nc2ccc([N+](=O)[O-])cc2)cc1
inactive: outcome [1] | outcome [2] | outcome [3] | Potency [5] | outcome [14] | outcome [19] | outcome [6] | Potency [7] | outcome [15] | outcome [8] | outcome [9] | Potency [10] | outcome [11] | outcome [18] | outcome [12] | outcome [13]

CN1CCN(CC(=O)N2c3ccccc3C(=O)Nc3cccnc32)CC1
inactive: activity change, negative = cytotoxicity [1] -5.11% [at 5.95 µM] | activation [2] -1.15% [at 5.95 µM] | viability change, negative = cytotoxic [3] 18.4% [at 6.26 µM] | ratio activity, negative = inhibition [4] 1.31% [at 6.26 µM] | viability change, negative = cytotoxic [5] 9.72% [at 5.95 µM] | activity change, negative = cytotoxicity [14] -5.73% [at 5.95 µM] | activation [19] 2.22% [at 6.01 µM] | activity change, negative = inhibition [6] -1.37% [at 6.95 µM] | activity change, negative = cytotoxicity [7] 0.894% [at 5.95 µM] | viability change, negative = cytotoxic [15] -0.964% [at 6.95 µM] | activity, negative = cytotoxic [8] 1.12% [at 6.95 µM] | activation [9] -0.546% [at 6.95 µM] | activity change, negative = cytotoxicity [10] -3.52% [at 6.95 µM] | activity, negative = cytotoxicity [11] 3.19% [at 8.39 µM] | activity change, negative = inhibition [18] 14.7% [at 8.39 µM] | viability change, negative = cytotoxic [12] 2.29% [at 6.97 µM] | activation [13] -1.4% [at 6.97 µM]

CCCC/C=C/C=C\C=O
inactive: outcome [1] | outcome [2] | outcome [3] | outcome [4] | Potency [16] | Potency [5] | Potency [17] | outcome [14] | outcome [19] | Potency [7] | outcome [15] | outcome [8] | Potency [10] | outcome [11] | outcome [18] | outcome [12] | outcome [13]

CC(C)CCCC(C)(C)O
inactive: outcome [1] | outcome [2] | outcome [3] | outcome [4] | Potency [5] | outcome [19] | outcome [6] | Potency [7] | outcome [15] | outcome [8] | outcome [11] | outcome [18] | outcome [12] | outcome [13]
